# Test results from the supplement of paper PMC10037445.
# Over roughly 2,900 compounds, “NF-kB SEAP reporter activity, fold change vs agonist alone” has its median near 0.99; the highest 2% begin near 2.6. What follows is part of a selection rich in the highest values, with near analogues and random picks from the rest.
# Tests used:
# RAW-Dual [1] = experiment: NF-kB SEAP reporter activity, fold change vs agonist alone; cytotoxicity flag (confluency mask): not cytotoxic; higher = enhanced NF-kB activity
# In short: (§1)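 RAW-Dual macrophages were seeded in DMEM at 50,000 cells/well in 384-well plates, given 50 nL of library stock by pin tool, and given a PRR agonist 1 h later. Plates were held at 37 °C, 5% CO2 for 20 hours, after which supernatant was read for IRF by QuantiLuc luminescence and for NF-κB by QuantiBlue absorbance at 620 nm. Reporter activity is expressed as fold change over wells that received agonist alone. A well was called cytotoxic when IncuCyte confluency fell below 70% of agonist controls in both mask sets.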
# RAW-Dual [2] = experiment: NF-kB SEAP reporter activity, fold change vs agonist alone; higher = enhanced NF-kB activity; conditions: library stock concentration (final ~1000-fold dilution): 10 mM
# In short: as §1
# RAW-Dual [3] = experiment: NF-kB SEAP reporter activity, fold change vs agonist alone; cytotoxicity flag (confluency mask): cytotoxic (confluency <70% of control); higher = enhanced NF-kB activity
# In short: as §1
# [4] = agonist: ODN 1826 (TLR9) 0.5 ug/mL
# [5] = agonist: Pam2CSK4 (TLR2/6) 0.1 ug/mL
# [6] = agonist: Pam3CSK4 (TLR2/1) 0.1 ug/mL
# [7] = cytotoxicity flag (confluency mask): not cytotoxic, agonist: Imiquimod (TLR7) […]
# [8] = cytotoxicity flag (confluency mask): not cytotoxic, agonist: MPLA (TLR4) […]
structure (smiles),measurement,setting,value
CCOc1cc(N)c([N+](=O)[O-])cc1C(=O)NC1CCN(CC2CC=CCC2)CC1.O=C(O)C(O)C(O)C(=O)O (stereo not given) (library stock concentration (final ~1000-fold dilution): 10 mM),NF-kB SEAP reporter activity,RAW-Dual [1]; agonist: LPS (TLR4) 0.1 ug/mL,1.38
same,NF-kB SEAP reporter activity,RAW-Dual [1]; [4],0.18
same,NF-kB SEAP reporter activity,RAW-Dual [1]; [5],0.898
same,NF-kB SEAP reporter activity,RAW-Dual [1]; [6],0.739
CCC(Nc1ncnc2[nH]cnc12)c1oc2ccccc2c(=O)c1-c1cccc(F)c1 (stereo not given) (library stock concentration (final ~1000-fold dilution): 10 mM),NF-kB SEAP reporter activity,RAW-Dual [1]; agonist: LPS (TLR4) 0.1 ug/mL,0.907
same,NF-kB SEAP reporter activity,RAW-Dual [1]; [4],0.718
same,NF-kB SEAP reporter activity,RAW-Dual [1]; [5],0.443
same,NF-kB SEAP reporter activity,RAW-Dual [1]; [6],0.61
CCC(Nc1ncnc2[nH]cnc12)c1oc2ccccc2c(=O)c1-c1cccc(F)c1 (stereo not given),NF-kB SEAP reporter activity,RAW-Dual [2]; [7],0.582
same,NF-kB SEAP reporter activity,RAW-Dual [2]; [8],0.924
O=C(Oc1cccc(F)c1OC(=O)c1cccc(O)c1)c1cccc(O)c1 (library stock concentration (final ~1000-fold dilution): 10 mM),NF-kB SEAP reporter activity,RAW-Dual [3]; agonist: LPS (TLR4) 0.1 ug/mL,1.21
same,NF-kB SEAP reporter activity,RAW-Dual [3]; [4],0.597
same,NF-kB SEAP reporter activity,RAW-Dual [3]; [5],0.639
same,NF-kB SEAP reporter activity,RAW-Dual [3]; [6],0.541
O=C(Oc1cccc(F)c1OC(=O)c1cccc(O)c1)c1cccc(O)c1,NF-kB SEAP reporter activity,"RAW-Dual [2]; cytotoxicity flag (confluency mask): cytotoxic (confluency <70% of control), agonist: Imiquimod (TLR7) […]",0.964
same,NF-kB SEAP reporter activity,"RAW-Dual [2]; cytotoxicity flag (confluency mask): cytotoxic (confluency <70% of control), agonist: MPLA (TLR4) […]",1.24
CC(C)C(NC(=O)c1ccc2ccccc2n1)C(=O)NC(CC(=O)O)C(=O)COc1c(F)cccc1F (stereo not given) (library stock concentration (final ~1000-fold dilution): 10 mM),NF-kB SEAP reporter activity,RAW-Dual [1]; agonist: LPS (TLR4) 0.1 ug/mL,1.05
same,NF-kB SEAP reporter activity,RAW-Dual [1]; [4],1.05
same,NF-kB SEAP reporter activity,RAW-Dual [1]; [5],1.03
same,NF-kB SEAP reporter activity,RAW-Dual [1]; [6],1.26
CC(C)C(NC(=O)c1ccc2ccccc2n1)C(=O)NC(CC(=O)O)C(=O)COc1c(F)cccc1F (stereo not given),NF-kB SEAP reporter activity,RAW-Dual [2]; [7],1.01
same,NF-kB SEAP reporter activity,RAW-Dual [2]; [8],1.14
CC12CCC3C(CCC4C(C)(C(=O)O)CCCC34C)(CC1=O)C2 (stereo not given),NF-kB SEAP reporter activity,RAW-Dual [2]; [7],0.95
same,NF-kB SEAP reporter activity,RAW-Dual [2]; [8],1.14
CC12CCC3C(CCC4C(C)(C(=O)O)CCCC34C)(CC1=O)C2 (stereo not given) (library stock concentration (final ~1000-fold dilution): 10 mM),NF-kB SEAP reporter activity,RAW-Dual [1]; agonist: LPS (TLR4) 0.1 ug/mL,1.41
same,NF-kB SEAP reporter activity,RAW-Dual [1]; [4],1.11
same,NF-kB SEAP reporter activity,RAW-Dual [1]; [5],1.13
same,NF-kB SEAP reporter activity,RAW-Dual [1]; [6],1.02
O=C1OC(=O)C2C3CCC(O3)C12 (stereo not given) (library stock concentration (final ~1000-fold dilution): 10 mM),NF-kB SEAP reporter activity,RAW-Dual [1]; agonist: LPS (TLR4) 0.1 ug/mL,3.23
same,NF-kB SEAP reporter activity,RAW-Dual [1]; [4],2
same,NF-kB SEAP reporter activity,RAW-Dual [1]; [5],1.84
same,NF-kB SEAP reporter activity,RAW-Dual [1]; [6],1.76
O=C1OC(=O)C2C3CCC(O3)C12 (stereo not given),NF-kB SEAP reporter activity,RAW-Dual [2]; [7],1.93
same,NF-kB SEAP reporter activity,RAW-Dual [2]; [8],2.03
CS(=O)(=O)O.Cc1c(O)cccc1C(=O)NC(CSc1ccccc1)C(O)CN1CC2CCCCC2CC1C(=O)NC(C)(C)C (stereo not given) (library stock concentration (final ~1000-fold dilution): 10 mM),NF-kB SEAP reporter activity,RAW-Dual [1]; agonist: LPS (TLR4) 0.1 ug/mL,4.08
same,NF-kB SEAP reporter activity,RAW-Dual [1]; [4],1.02
same,NF-kB SEAP reporter activity,RAW-Dual [1]; [5],0.418
same,NF-kB SEAP reporter activity,RAW-Dual [1]; [6],0.656
CC(C)(C)NC(=O)C1CN(Cc2cccnc2)CCN1CC(O)CC(Cc1ccccc1)C(=O)NC1c2ccccc2CC1O.O=S(=O)(O)O (stereo not given) (library stock concentration (final ~1000-fold dilution): 10 mM),NF-kB SEAP reporter activity,RAW-Dual [1]; agonist: LPS (TLR4) 0.1 ug/mL,1.3
same,NF-kB SEAP reporter activity,RAW-Dual [1]; [4],1.15
same,NF-kB SEAP reporter activity,RAW-Dual [1]; [5],1.2
same,NF-kB SEAP reporter activity,RAW-Dual [1]; [6],1.34
CS(=O)(=O)O.Cc1c(O)cccc1C(=O)NC(CSc1ccccc1)C(O)CN1CC2CCCCC2CC1C(=O)NC(C)(C)C (stereo not given),NF-kB SEAP reporter activity,RAW-Dual [2]; [7],2.13
same,NF-kB SEAP reporter activity,RAW-Dual [2]; [8],2.22
CC(C)(C)NC(=O)C1CN(Cc2cccnc2)CCN1CC(O)CC(Cc1ccccc1)C(=O)NC1c2ccccc2CC1O.O=S(=O)(O)O (stereo not given),NF-kB SEAP reporter activity,RAW-Dual [2]; [7],1.07
same,NF-kB SEAP reporter activity,RAW-Dual [2]; [8],1.21
C=C(C)C(=O)Nc1cccc(-c2ncnc3[nH]cc(C(=O)OCC)c23)c1 (library stock concentration (final ~1000-fold dilution): 10 mM),NF-kB SEAP reporter activity,RAW-Dual [1]; agonist: LPS (TLR4) 0.1 ug/mL,1.36
same,NF-kB SEAP reporter activity,RAW-Dual [1]; [4],1.14
same,NF-kB SEAP reporter activity,RAW-Dual [1]; [5],1.44
same,NF-kB SEAP reporter activity,RAW-Dual [1]; [6],1.27
C=C(C)C(=O)Nc1cccc(-c2ncnc3[nH]cc(C(=O)OCC)c23)c1,NF-kB SEAP reporter activity,RAW-Dual [2]; [7],1.01
same,NF-kB SEAP reporter activity,RAW-Dual [2]; [8],1.18
C=C1C(=O)OC2/C=C(\C)CC/C=C(\C)CCC12 (stereo not given),NF-kB SEAP reporter activity,RAW-Dual [2]; [7],0.262
same,NF-kB SEAP reporter activity,RAW-Dual [2]; [8],0.198
C=C1C(=O)OC2/C=C(\C)CC/C=C(\C)CCC12 (stereo not given) (library stock concentration (final ~1000-fold dilution): 10 mM),NF-kB SEAP reporter activity,RAW-Dual [1]; agonist: LPS (TLR4) 0.1 ug/mL,0.231
same,NF-kB SEAP reporter activity,RAW-Dual [1]; [4],0.213
same,NF-kB SEAP reporter activity,RAW-Dual [1]; [5],0.153
same,NF-kB SEAP reporter activity,RAW-Dual [1]; [6],0.197
CC(=O)ON=C1C(c2c(O)[nH]c3cc(Br)ccc23)=Nc2ccccc21,NF-kB SEAP reporter activity,RAW-Dual [2]; [7],1.07
same,NF-kB SEAP reporter activity,RAW-Dual [2]; [8],1.48
CC(=O)ON=C1C(c2c(O)[nH]c3cc(Br)ccc23)=Nc2ccccc21 (library stock concentration (final ~1000-fold dilution): 10 mM),NF-kB SEAP reporter activity,RAW-Dual [1]; agonist: LPS (TLR4) 0.1 ug/mL,3.28
same,NF-kB SEAP reporter activity,RAW-Dual [1]; [4],1.19
same,NF-kB SEAP reporter activity,RAW-Dual [1]; [5],1.55
same,NF-kB SEAP reporter activity,RAW-Dual [1]; [6],1.41
CCN(CC)CCOC(=O)C(Cc1cccc2ccccc12)CC1CCCO1.O=C(O)C(=O)O (stereo not given),NF-kB SEAP reporter activity,RAW-Dual [2]; [8],0.821
CCN(CC)CCOC(=O)C(Cc1cccc2ccccc12)CC1CCCO1.O=C(O)C(=O)O (stereo not given) (library stock concentration (final ~1000-fold dilution): 10 mM),NF-kB SEAP reporter activity,RAW-Dual [1]; agonist: LPS (TLR4) 0.1 ug/mL,1.08
same,NF-kB SEAP reporter activity,RAW-Dual [1]; [4],0.731
same,NF-kB SEAP reporter activity,RAW-Dual [1]; [5],0.761
same,NF-kB SEAP reporter activity,RAW-Dual [1]; [6],1.01
Nc1nc(NCCNc2ncc(-n3ccnc3)c(-c3ccc(Cl)cc3Cl)n2)ccc1[N+](=O)[O-] (library stock concentration (final ~1000-fold dilution): 10 mM),NF-kB SEAP reporter activity,RAW-Dual [1]; agonist: LPS (TLR4) 0.1 ug/mL,2.5
same,NF-kB SEAP reporter activity,RAW-Dual [1]; [4],2.96
same,NF-kB SEAP reporter activity,RAW-Dual [1]; [5],1.46
same,NF-kB SEAP reporter activity,RAW-Dual [1]; [6],2.83
Nc1nc(NCCNc2ncc(-n3ccnc3)c(-c3ccc(Cl)cc3Cl)n2)ccc1[N+](=O)[O-],NF-kB SEAP reporter activity,RAW-Dual [2]; [7],2.49
same,NF-kB SEAP reporter activity,RAW-Dual [2]; [8],2.25
